From the supplement of paper PMC6897291
Several values for one entry are separate records, joined by “and”; a condition that tells them apart may be missing. Identical values can stand only once. Counter-ions that a name gives are not always drawn.

Columns and labels:
RIVA [1] = assay: growth inhibition by drug alone (1 - RLU/untreated control) (fraction); higher = stronger inhibition; conditions: 177Lu-lilotomab satetraxetan 0 ug/ml
Outline: (§1)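 A radiolabelled anti-CD37 antibody conjugate (~600 MBq/mg) was applied for 18 h at 0.5 µg/ml to RIVA and 1 µg/ml to U-2932 cells, with untreated cells run alongside. All cells were washed and seeded at 3,000 cells/well onto library-printed plates at 10/100 nM (RIVA) or 10/1,000 nM (U-2932). Growth inhibition was based on RealTime-Glo luminescence compared with untreated no-drug wells. Daily reads began on day 3 after 1 h at 37°C, with each value being 1 − RLU/mean of the 48 such wells on that plate.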

U-2932 [2] = assay: growth inhibition by drug plus 177Lu-lilotomab satetraxetan (1 - RLU/untreated control) (fraction); higher = stronger inhibition; conditions: 177Lu-lilotomab satetraxetan 1 ug/ml
Outline: as §1

U-2932 [3] = assay: growth inhibition by drug alone (1 - RLU/untreated control) (fraction); higher = stronger inhibition; conditions: 177Lu-lilotomab satetraxetan 0 ug/ml
Outline: as §1

RIVA [4] = assay: growth inhibition by drug plus 177Lu-lilotomab satetraxetan (1 - RLU/untreated control) (fraction); higher = stronger inhibition; conditions: 177Lu-lilotomab satetraxetan 0.5 ug/ml
Outline: as §1

SMILES	growth inhibition by drug alone (RIVA [1]; 10 nM, time (day): 3)	growth inhibition by drug alone (RIVA [1]; 10 nM, time (day): 4)	growth inhibition by drug alone (RIVA [1]; 10 nM, time (day): 5)	growth inhibition by drug alone (RIVA [1]; 10 nM, time (day): 6)	growth inhibition by drug alone (RIVA [1]; 100 nM, time (day): 3)	growth inhibition by drug alone (RIVA [1]; 100 nM, time (day): 4)	growth inhibition by drug alone (RIVA [1]; 100 nM, time (day): 5)	growth inhibition by drug alone (RIVA [1]; 100 nM, time (day): 6)	growth inhibition by drug plus 177Lu-lilotomab satetraxetan (U-2932 [2]; 10 nM, time (day): 3)	growth inhibition by drug plus 177Lu-lilotomab satetraxetan (U-2932 [2]; 10 nM, time (day): 4)	growth inhibition by drug plus 177Lu-lilotomab satetraxetan (U-2932 [2]; 10 nM, time (day): 5)	growth inhibition by drug plus 177Lu-lilotomab satetraxetan (U-2932 [2]; 10 nM, time (day): 6)	growth inhibition by drug plus 177Lu-lilotomab satetraxetan (U-2932 [2]; 1000 nM, time (day): 3)	growth inhibition by drug plus 177Lu-lilotomab satetraxetan (U-2932 [2]; 1000 nM, time (day): 4)	growth inhibition by drug plus 177Lu-lilotomab satetraxetan (U-2932 [2]; 1000 nM, time (day): 5)	growth inhibition by drug plus 177Lu-lilotomab satetraxetan (U-2932 [2]; 1000 nM, time (day): 6)	growth inhibition by drug alone (U-2932 [3]; 1000 nM, time (day): 5)	growth inhibition by drug plus 177Lu-lilotomab satetraxetan (RIVA [4]; 10 nM, time (day): 3)	growth inhibition by drug plus 177Lu-lilotomab satetraxetan (RIVA [4]; 10 nM, time (day): 4)	growth inhibition by drug plus 177Lu-lilotomab satetraxetan (RIVA [4]; 10 nM, time (day): 5)	growth inhibition by drug plus 177Lu-lilotomab satetraxetan (RIVA [4]; 10 nM, time (day): 6)	growth inhibition by drug plus 177Lu-lilotomab satetraxetan (RIVA [4]; 100 nM, time (day): 3)	growth inhibition by drug plus 177Lu-lilotomab satetraxetan (RIVA [4]; 100 nM, time (day): 4)	growth inhibition by drug plus 177Lu-lilotomab satetraxetan (RIVA [4]; 100 nM, time (day): 5)	growth inhibition by drug plus 177Lu-lilotomab satetraxetan (RIVA [4]; 100 nM, time (day): 6)	growth inhibition by drug alone (U-2932 [3]; 10 nM, time (day): 3)	growth inhibition by drug alone (U-2932 [3]; 10 nM, time (day): 4)	growth inhibition by drug alone (U-2932 [3]; 10 nM, time (day): 5)	growth inhibition by drug alone (U-2932 [3]; 10 nM, time (day): 6)	growth inhibition by drug alone (U-2932 [3]; 1000 nM, time (day): 3)	growth inhibition by drug alone (U-2932 [3]; 1000 nM, time (day): 4)	growth inhibition by drug alone (U-2932 [3]; 1000 nM, time (day): 6)
CN(C)CCOc1ccc(/C(=C(/CCCl)c2ccccc2)c2ccccc2)cc1 [Toremifene Citrate (Fareston, Acapodene)]	0.218	0.188	0.166	-0.0195	0.0631	0.0479	0.00246	-0.0264	0.111	0.144	0.204	0.262	0.0949	0.116	0.163	0.312	–	–	–	–	–	–	–	–	–	–	–	–	–	–	–	–
Oc1nc(-c2ccc(C(F)(F)F)cc2)nc2c1CSCC2	-0.012	-0.067	-0.12	-0.313	-0.101	-0.117	-0.135	-0.199	-0.00592	0.0339	0.0301	0.0994	-0.0747	0.0641	0.0547	0.062	–	–	–	–	–	–	–	–	–	–	–	–	–	–	–	–
C[C@@H]1CCN(C(=O)CC#N)C[C@@H]1N(C)c1ncnc2[nH]ccc12	–	–	–	-0.145 and -0.158	–	–	–	-0.23 and -0.152	-0.0798 and -0.0527	–	–	–	-0.1 and -0.107	–	–	–	-0.0604 and -0.0478	0.396 and 0.421	0.461 and 0.516	0.484 and 0.536	0.5 and 0.538	0.367 and 0.379	0.424 and 0.434	0.412 and 0.435	0.396 and 0.419	–	–	–	–	–	–	–
N#Cc1c(O)c2c(-c3ccc(-c4ccccc4O)cc3)csc2[nH]c1=O	0.017	-0.0012	-0.079	-0.317	-0.44	-0.357	-0.367	-0.39	0.00586	0.0777	0.105	0.108	0.0618	0.0835	0.123	0.191	-0.0537	–	–	–	–	–	–	–	–	0.111	0.0478	-0.0374	-0.062	0.0299	-0.017	0.0109
O=C(CCc1ccc(O)cc1)c1c(O)cc(O)cc1O [Phloretin (Dihydronaringenin)]	-0.0549	-0.06	-0.168	-0.56	-0.0989	-0.0769	-0.0878	-0.189	0.0204	0.0299	0.064	0.0928	-0.0932	0.0213	-0.0168	0.0656	–	0.412	0.555	0.573	0.596	0.427	0.522	0.532	0.521	–	–	–	–	–	–	–
CCC(C)(C)C(=O)O[C@H]1C[C@@H](C)C=C2C=C[C@H](C)[C@H](CC[C@@H]3C[C@@H](O)CC(=O)O3)[C@H]21 [Simvastatin (Zocor)]	-0.198	-0.217	-0.225	-0.276	-0.024	-0.0809	-0.115	-0.175	-0.0665	-0.0212	-0.00846	0.124	-0.0261	-0.0186	-0.0188	0.0898	-0.0695	–	–	–	–	–	–	–	–	-0.0841	-0.0759	-0.00492	0.136	-0.019	-0.0256	-0.0808
Cc1[nH]c2ccccc2c1CCNCc1ccc(/C=C/C(=O)NO)cc1 [Panobinostat]	0.637	0.535	0.447	0.328	0.977	0.977	0.975	0.975	0.585	0.524	0.461	0.445	0.979	0.981	0.983	0.986	0.982	–	–	–	–	–	–	–	–	0.545	0.448	0.353	0.31	0.98	0.982	0.983
O=C(Cc1ccc(-c2ccc(OCCN3CCOCC3)cc2)cn1)NCc1ccccc1	0.0653	0.0193	-0.0159	-0.201	0.766	0.708	0.676	0.605	0.0847	0.112	0.111	0.18	0.968	0.977	0.981	0.983	0.975	–	–	–	–	–	–	–	–	0.144	0.134	0.0891	0.0449	0.964	0.971	0.978
CCN(CC)CCOc1ccc(Nc2ncc3cc(-c4c(Cl)cccc4Cl)c(=O)n(C)c3n2)cc1	-0.00347	0.00881	-0.0667	-0.267	0.458	0.461	0.386	0.22	0.0115	0.0427	0.0614	0.118	0.958	0.972	0.981	0.984	–	0.458	0.527	0.536	0.546	0.495	0.473	0.405	0.287	–	–	–	–	–	–	–
Cn1cc(C2=C(c3ccc(Cl)cc3Cl)C(=O)NC2=O)c2ccccc21	-0.0583	-0.11	-0.108	-0.172	-0.488	-0.393	-0.389	-0.481	-0.0696	0.00483	0.017	-0.0529	0.0138	0.0592	0.059	0.146	–	0.449	0.533	0.546	0.555	0.465	0.512	0.502	0.492	–	–	–	–	–	–	–
